By inhibition is commonly meant the change of the read-out against control, counted positive when it falls.

The assay concerns the target Glucose transporter (Leishmania mexicana) (UniProt O61059). Briefly: ST_JUDE_LEISH: Cytotoxicity at 2uM final concentration against transgenic Leishmania Mexicana promastigotes LmGT2 that are glucose transport deficient and complemented with the L. Mexicana glucose transporter 2. Activity is measured by DNA content using SYBR green in vitro. The assay is classed as functional.
`COc1ccc(C2=CCN(c3ccc(Cl)c(Cl)c3)C2=O)cc1OCCN1CCCCC1`: the inhibition is -4.01%.

For the molecule `Cc1cnc(C(=O)Nc2cccc(-c3cccc(-c4nc5cccc(C)c5[nH]4)c3)c2)cn1`, the inhibition stood at 0.5%.

Turning to `CN1CCCC1CCNc1ncc2c(-c3ccc(NC(=O)Nc4cc(C(F)(F)F)ccc4F)cc3)nn(C)c2n1` (stereo not given), the inhibition worked out at 3.95%.

With `Cc1csc2nc(-c3ccccn3)nc(Nc3ccc4ncsc4c3)c12`, the inhibition was determined as 0.95%.

Consider `Cn1cncc1C(=O)Nc1cccc(-c2ccc(-c3nc4cc(F)ccc4[nH]3)cc2)c1`, for which the inhibition worked out at 3.3%.

As to `CC(C)(C)OC(=O)[C@H](CC(N)=O)NC(=O)c1ccc(-c2ccc(-c3nc4cc(C(F)(F)F)ccc4[nH]3)s2)cc1`, the inhibition is 1.57%.

`CCCCCCCN1CC[C@@H](CCCc2ccnc3ccc(OCCN4CCOCC4)cc23)[C@@H](CC)C1`: the inhibition came to 9.34%.

In the case of `CCOc1cc(CNCCCCCCNCc2cc(OCC)c(OCC)c3ccccc23)c2ccccc2c1OCC`, the inhibition turned out to be 103%.

On to `CC1CCCN(C(=O)C(C)Nc2cc(Cl)ccc2N2CCOCC2)C1` (stereo not given), for which the inhibition was -0.78%.

`CN1CCN(CC(O)CNC(=O)Nc2ccc(Br)cc2)CC1` (stereo not given): the inhibition was -0.7%.

For the molecule `Cc1[nH]c(C)c(-c2ccc(Oc3ccc(F)cc3)cc2)c(=O)c1Br`, the inhibition was found to be 2.46%.

`Cc1cc(=NN=Cc2ccc(Cl)cc2)c2ccc(F)cc2[nH]1`: the inhibition amounted to 1.54%.

As to `CC(C)OC(=O)c1ccccc1S(N)(=O)=O`, the inhibition came out at 7.97%.

On to `CN(C)CCCc1cc(NC(=O)Nc2cccc(Cl)c2Cl)ccc1I`, for which the inhibition is 3.83%.

`CS(=O)(=O)c1ccc(CNCc2cccc(-c3cccc(-c4nc5cc(F)ccc5[nH]4)c3)c2)cc1`: the inhibition is -2.93%.

For `CCCCCCCCOc1ccc(N2C(N)=NC(N)=NC2(C)C)cc1`, the inhibition is -0.03%.

In the case of `Nc1ncc(-c2cc3ccccc3o2)c(N)n1`, the inhibition was -0.11%.

Consider `N#Cc1ccc(NC(=O)N2CCCN(CCCCCNC(=O)/C=C/c3ccc(Cl)c(Cl)c3)CC2)cc1`, for which the inhibition was 5.16%.

As to `COc1ccc(C2CCN(CCCNC(=O)c3ccc(NC(=O)c4ccc(Cl)cc4)cc3)CC2)c(OC)c1`, the inhibition was determined as 3.54%.

Regarding `O=C(NCc1ccccc1F)c1ccc(N2CCC(NCc3cccc(-n4cccn4)c3)CC2)cc1`, the inhibition is -1.93%.

As for `Cc1ccc(C(=O)Cn2nc(-c3ccc(C)c(S(=O)(=O)N4CCCC4)c3)ccc2=O)cc1`, the inhibition is 2.62%.

For the molecule `O=c1cc(NCCCNCc2ccc(Cl)c(Cl)c2)[nH]c2ccc(Oc3ccccc3)cc12`, the inhibition is -0.72%.

Regarding `O=C(NCCCCN1CCC(c2ccc(Br)cc2)CC1)c1ccc(NC(=O)c2ccc(Cl)cc2)cc1`, the inhibition was -1.89%.

Regarding `CCCN(CCC)S(=O)(=O)c1ccc(C(=O)N2CCC(C(=O)OCC)CC2)cc1`, the inhibition worked out at 5.48%.

For `Cc1ccc(Oc2cnn(C)c(=O)c2Nc2cccc(C(=O)NCCc3ccccn3)c2)c(C)c1`, the inhibition came out at 3.26%.

For the molecule `COc1cccc(NC(=O)Cn2c(C)c(C(=O)C(F)(F)F)c3ccccc32)c1`, the inhibition amounted to 2.26%.

Turning to `CN(c1ccc(F)cc1)S(=O)(=O)c1ccc(Cl)c(C(=O)Nc2cccc(C#N)c2)c1`, the inhibition worked out at 3.65%.

For `CNCCNCc1cccc(-c2ccc(-c3nc4cccc(C)c4[nH]3)cc2)c1`, the inhibition was 0.95%.

Turning to `COc1cc(CNCCCNc2nc3ncccc3[nH]2)c2[nH]cc(Br)c2c1`, the inhibition was 21.6%.

For the molecule `O=C(Nc1cccc(-c2nn3ccccc3c2-c2ccnc(Nc3ccc(Cc4ccncc4)cc3)n2)c1)c1c(F)cccc1F`, the inhibition amounted to 13.2%.

Turning to `COc1ccc(C2CC(=O)C3=C(C2)NC(C)=C(C(=O)OC(C)C)C3c2cccc(O)c2)cc1OC` (stereo not given), the inhibition was 1.71%.

As for `CC(C)c1ccc(-c2noc(SCC(=O)N(C)c3ccc(F)cc3)n2)cc1`, the inhibition is -0.55%.

As for `N=C1N=C(N)NCN1OCc1ccc(Cl)c(Cl)c1`, the inhibition is -0.31%.

With `COc1cccc2c(O)c(CNC3CCCCC3)ccc12`, the inhibition was found to be 1.11%.

Regarding `c1cc(CN2CCN(c3ccncc3)CC2)cc(-c2ccc(-c3nc4ccccc4[nH]3)s2)c1`, the inhibition worked out at 2.03%.

Take `Cc1ccc(NC(=O)c2ccc(N3CCN(c4ccncc4)CC3)cn2)cc1F`: the inhibition was found to be 102%.

On to `Cc1[nH]c(C)c(-c2ccc(CCc3ccc(C(F)(F)F)cc3)nc2)c(=O)c1Cl`, for which the inhibition was 0.56%.

On to `CN(C)c1ccc(-c2ccc(C(=O)NC3CCN(Cc4ccc5c(c4)OCCO5)CC3)s2)cc1`, for which the inhibition is 3.8%.

Consider `CC(C)(C)c1ccc(CN2CCCCC(NC(=O)c3cc(-c4cccc(F)c4)cs3)C2)cc1` (stereo not given), for which the inhibition was -0.11%.

As to `O=C(Cc1ccc(F)cc1)NC1CCN(c2ccnc3cc(Cl)ccc23)C1` (stereo not given), the inhibition was determined as 2.41%.

Source of the values: ChEMBL document CHEMBL3433997, “St. Jude Leishmania screening dataset” (2016).
